Experimental data as given in PubChem BioAssay (EPA / NIEHS).
“And” between values parts separate entries of the source, which are not always exact repeats. Equal values may be shown once. Inconclusive results are not listed. More than one record can exist for a structure, and the calls need not agree. The source made the active and inactive calls. Rule for the calls, unless noted: active = hit-call score of the fitted dose curve at least 0.9, where 1 is the maximum; inactive = score below 0.9.

Experiments:
[1] = molecular target: Estrogen-related receptor gamma (Homo sapiens) (UniProt P62508); test: ATG_ERRg_TRANS: Attagene TRANS-FACTORIAL HepG2 Assay for human Estrogen-Related Receptor gamma (ERRg) (AID 2282977; active = hit-call score of the fitted dose curve at least 0.9, where 1 is the maximum;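 note: hits increase reporter signal over DMSO so potencies reflect activators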); details: HepG2 Attagene TRANS reporter, ERRg transactivation
Chain of Estrogen-related receptor gamma (Homo sapiens) (P62508 whole entry, looked up, the tested form may be a part): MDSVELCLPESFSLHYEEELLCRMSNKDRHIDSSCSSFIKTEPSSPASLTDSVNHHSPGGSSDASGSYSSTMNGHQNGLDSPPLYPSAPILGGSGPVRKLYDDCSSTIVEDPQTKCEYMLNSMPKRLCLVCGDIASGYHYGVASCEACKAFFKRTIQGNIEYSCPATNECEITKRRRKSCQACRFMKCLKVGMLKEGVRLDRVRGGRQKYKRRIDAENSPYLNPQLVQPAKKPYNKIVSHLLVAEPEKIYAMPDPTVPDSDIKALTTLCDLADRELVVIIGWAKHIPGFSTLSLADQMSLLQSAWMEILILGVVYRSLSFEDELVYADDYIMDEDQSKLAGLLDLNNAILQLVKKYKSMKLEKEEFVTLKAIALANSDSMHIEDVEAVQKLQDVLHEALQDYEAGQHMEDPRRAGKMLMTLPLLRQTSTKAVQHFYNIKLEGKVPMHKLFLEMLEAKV
Procedure, shortened: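 Transient HepG2 transfectants, 24 h compound exposure, GAL4-UAS reporter mRNA by RT-PCR/6-FAM labelling/capillary electrophoresis; positive direction vs DMSO.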

[2] = BSK_3C_TissueFactor: BioMAP Diversity Plus: 3C Assay for Tissue Factor Biomarker Activity (AID 2282997); details: BioMAP 3C HUVEC, tissue factor biomarker readout; actives raise or lower the signal
Procedure, shortened: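 Dosing of human umbilical vein endothelial cells preceded a 24 h incubation. Tissue Factor was then read by ELISA, with increases and decreases both scored relative to DMSO controls.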

[3] = read-out: Intercellular Adhesion Molecule 1 (ICAM1), ICAM1 (gene 3383); test: BSK_3C_ICAM1: BioMAP Diversity Plus: 3C Assay for Intercellular Adhesion Molecule 1 (ICAM1) Biomarker Activity (AID 2283003); details: primary human endothelial cells (HUVEC); actives raise or lower the signal
Procedure, shortened: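 Human vascular endothelial primary cells, 3C conditions, 24 h treatment. ICAM-1 by ELISA.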

[4] = read-out: Human Leukocyte Antigen - DR isotype (HLADR), HLA-DRA (gene 3122); test: BSK_3C_HLADR: BioMAP Diversity Plus: 3C Assay for Human Leukocyte Antigen - DR isotype (HLADR) Biomarker Activity (AID 2283019); details: primary human endothelial cells (HUVEC); actives raise or lower the signal
Procedure, shortened: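 Bidirectional fitting against DMSO was applied to the HLA-DR ELISA signal from human umbilical vein endothelial cells, 24 h post-dose. Cytotoxicity came from parallel SRB total-protein staining; 3C proliferation was counted by SRB at 48 h.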

[5] = read-out: Matrix Metallopeptidase 1 (MMP1), MMP1 (gene 4312); test: BSK_BE3C_MMP1: BioMAP Diversity Plus: BE3C Assay for Matrix Metallopeptidase 1 (MMP1) Biomarker Activity (AID 2283024); details: primary human bronchial epithelial cells; actives raise or lower the signal
Procedure, shortened: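 Dose cells, wait 24 h, run MMP1 ELISA; cells are human bronchial epithelial primaries. Both increases and decreases relative to DMSO counted.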

[6] = read-out: Pselectin, SELP (gene 6403); test: BSK_4H_Pselectin: BioMAP Diversity Plus: 4H Assay for Pselectin Biomarker Activity (AID 2283026); details: primary human endothelial cells (HUVEC); actives raise or lower the signal
Procedure, shortened: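 Human vascular endothelium from umbilical vein; P-selectin measured by ELISA at 24 h post-dose, with cytotoxicity checked by sulforhodamine B total-protein staining in parallel cultures (0.1% SRB after 10% TCA fixation, read at 560 nm).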

[7] = read-out: Urokinase-type plasminogen activator receptor (uPAR), PLAUR (gene 5329); test: BSK_4H_uPAR: BioMAP Diversity Plus: 4H Assay for Urokinase-type plasminogen activator receptor (uPAR) Biomarker Activity (AID 2283030); details: primary human endothelial cells (HUVEC); actives raise or lower the signal
Procedure, shortened: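 uPAR level read by ELISA on HUVEC cultures (BioMAP 4H) 24 h post-dosing, analyzed for gain or loss relative to DMSO. Parallel SRB staining assessed overt cytotoxicity.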

[8] = read-out: Vascular endothelial growth factor receptor 2 (Homo sapiens) (UniProt P35968); test: BSK_4H_VEGFRII: BioMAP Diversity Plus: 4H Assay for Vascular endothelial growth factor receptor 2 (VEGFR2) Biomarker Activity (AID 2283031); details: primary human endothelial cells (HUVEC); actives raise or lower the signal
Procedure, shortened: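 Measured by ELISA after 24 h of compound treatment: VEGFR2 on primary human umbilical vein endothelial cells, fitted in both directions relative to DMSO. Parallel cultures received SRB staining (560 nm) for overt cytotoxicity.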

[9] = read-out: Human Leukocyte Antigen - DR isotype (HLADR), HLA-DRA (gene 3122); test: BSK_BE3C_HLADR: BioMAP Diversity Plus: BE3C Assay for Human Leukocyte Antigen - DR isotype (HLADR) Biomarker Activity (AID 2283032); details: primary human bronchial epithelial cells; actives raise or lower the signal
Procedure, shortened: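 Signal came from an ELISA for HLA-DR in human bronchial epithelial primary cells harvested 24 h after treatment; gain- and loss-of-signal fitting used DMSO controls as reference.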

[10] = read-out: Vascular cell adhesion molecule 1 (VCAM1), VCAM1 (gene 7412); test: BSK_4H_VCAM1: BioMAP Diversity Plus: 4H Assay for Vascular cell adhesion molecule 1 (VCAM1) Biomarker Activity (AID 2283033); details: primary human endothelial cells (HUVEC); actives raise or lower the signal
Procedure, shortened: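 Endpoint derived from bidirectional fitting against DMSO controls of VCAM-1 ELISA signal in umbilical vein endothelial cells sampled at 24 h following treatment.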

[11] = read-out: Interferon-gamma inducible Protein 10 (IP10), CXCL10 (gene 3627); test: BSK_BE3C_IP10: BioMAP Diversity Plus: BE3C Assay for Interferon-gamma inducible Protein 10 (IP10) Biomarker Activity (AID 2283034); details: primary human bronchial epithelial cells; actives raise or lower the signal
Procedure, shortened: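 Using primary human bronchial epithelial cultures, the assay captures IP-10 by ELISA one day (24 h) after exposure. Parallel SRB staining of total protein flags overt cytotoxicity. Fits run bidirectionally relative to DMSO.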

[12] = read-out: urokinase plasminogen activator (uPA), PLAU (gene 5328); test: BSK_BE3C_uPA: BioMAP Diversity Plus: BE3C Assay for urokinase plasminogen activator (uPA) Biomarker Activity (AID 2283038); details: primary human bronchial epithelial cells; actives raise or lower the signal;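 note: uPA protein level quantified by ELISA in cell cultures; uPA read one day after compound addition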
Procedure, shortened: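 ELISA for uPA on human primary bronchial epithelial cultures 24 h post-treatment, gain or loss against DMSO. Parallel SRB staining (0.1% after 10% TCA fixation, 560 nm) assessed overt cytotoxicity.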

[13] = read-out: Interleukin-6 (IL6), IL6 (gene 3569); test: BSK_CASM3C_IL6: BioMAP Diversity Plus: CASM3C Assay for Interleukin-6 (IL6) Biomarker Activity for (AID 2283040); details: primary human coronary artery smooth muscle cells; actives raise or lower the signal
[14] = read-out: Monokine induced gamma interferon (MIG), CXCL9 (gene 4283); test: BSK_CASM3C_MIG: BioMAP Diversity Plus: CASM3C Assay for Monokine induced gamma interferon (MIG) Biomarker Activity (AID 2283048); details: primary human coronary artery smooth muscle cells; actives raise or lower the signal;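 note: MIG protein level measured by ELISA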
[15] = read-out: serum amyloid A (SAA), SAA1 (gene 6288); test: BSK_CASM3C_SAA: BioMAP Diversity Plus: CASM3C Assay for serum amyloid A (SAA) Biomarker Activity (AID 2283049); details: primary human coronary artery smooth muscle cells; actives raise or lower the signal;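 note: SAA protein level quantified by ELISA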
[16] = read-out: Thrombomodulin, THBD (gene 7056); test: BSK_CASM3C_Thrombomodulin: BioMAP Diversity Plus: CASM3C Assay for Thrombomodulin Biomarker Activity (AID 2283051); details: primary human coronary artery smooth muscle cells; actives raise or lower the signal;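 note: thrombomodulin protein level measured by ELISA 24 h after dosing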
[17] = read-out: Interleukin-8 (IL8), CXCL8 (gene 3576); test: BSK_LPS_IL8: BioMAP Diversity Plus: LPS Assay for Interleukin-8 (IL8) Biomarker Activity (AID 2283078); details: primary human HUVEC with PBMC; actives raise or lower the signal
Procedure, shortened: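 ELISA read-out of IL-8 after 24 h chemical treatment of LPS-activated endothelial/PBMC human primary co-cultures. Changes either up or down relative to DMSO; overt cytotoxicity checked by sulforhodamine B staining in parallel wells.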

[18] = read-out: Tissue Factor, F3 (gene 2152); test: BSK_LPS_TissueFactor: BioMAP Diversity Plus: LPS Assay for Tissue Factor Biomarker Activity (AID 2283084); details: primary human HUVEC with PBMC; actives raise or lower the signal
Procedure, shortened: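 Compound was added to an endothelial cell/PBMC co-culture, and after 24 h tissue factor (CD142) was read by ELISA. Gain or loss of signal was fitted against a DMSO baseline, and parallel SRB staining (560 nm) tracked overt cytotoxicity.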

[19] = BSK_SAg_PBMCCytotoxicity: PBMC Cytotoxicity Assessment in the BioMAP Diversity Plus: SAg Assay (AID 2283093); details: primary human HUVEC with PBMC;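 note: PBMC viability measured as Alamar Blue reduction fluorescence at 546/580 nm; fitted both ways against DMSO so a hit may be loss or gain of signal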;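 for AC50: PBMC superantigen activated with SEB plus TSST-1 one hour after compound addition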
Procedure, shortened: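 Compound added to 75,000 PBMC/well for 1 h; SEB and TSST-1 then added at 20 ng/mL final each; 90 h incubation; Alamar Blue 6 h; read 546/580 nm ex/em. Activity fitted bidirectionally relative to DMSO baseline.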

[20] = molecular target: human RAR-related Orphan Receptor gamma (RORg), RORC (gene 6097) (UniProt P51449); test: ATG_RORg_TRANS: Attagene TRANS-FACTORIAL HepG2 Assay for human RAR-related Orphan Receptor gamma (RORg) (AID 2283011; active = hit-call score of the fitted dose curve at least 0.9, where 1 is the maximum)
Chain of human RAR-related Orphan Receptor gamma (RORg), RORC (gene 6097) (P51449 whole entry, looked up, the tested form may be a part): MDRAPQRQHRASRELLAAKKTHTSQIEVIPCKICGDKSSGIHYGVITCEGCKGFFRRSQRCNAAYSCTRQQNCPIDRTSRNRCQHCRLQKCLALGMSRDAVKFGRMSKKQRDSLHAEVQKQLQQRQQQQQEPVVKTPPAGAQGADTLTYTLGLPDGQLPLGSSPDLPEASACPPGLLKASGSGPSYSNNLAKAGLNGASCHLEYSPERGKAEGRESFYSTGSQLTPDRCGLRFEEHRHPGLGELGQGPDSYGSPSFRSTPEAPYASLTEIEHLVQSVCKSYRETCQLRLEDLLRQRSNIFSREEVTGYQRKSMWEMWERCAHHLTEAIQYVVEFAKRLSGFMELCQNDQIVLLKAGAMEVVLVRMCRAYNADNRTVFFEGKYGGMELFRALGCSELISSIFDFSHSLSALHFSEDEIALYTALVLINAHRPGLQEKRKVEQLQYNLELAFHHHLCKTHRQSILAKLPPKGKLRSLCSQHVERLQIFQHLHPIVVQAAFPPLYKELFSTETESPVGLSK
Procedure, shortened: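 Reporter transcripts from a transfected RORg-GAL4 chimera in HepG2 cells were quantified 24 h after dosing by RT-PCR, 6-FAM labelling, HpaI digestion and capillary electrophoresis; increases over DMSO baseline were fitted.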

Measured: AC50

O=C(C(=O)c1ccccc1)c1ccccc1
active: [5] 48 nM | [17] 0.0917 µM
not listed: [20]
inactive: all other assays above

COC(=O)CCSCCC(=O)OC
inactive: [1]

CC(C)CC(=O)CC(C)C
inactive: [1] | [20]

O=C(O)c1ccccc1C(=O)O
inactive: [20]

CCC(C)NC(N)=O (stereo unspecified)
inactive: [20]

CO[Si](CCCNCCN)(OC)OC
inactive: [20]

CC/C=C\CCO
inactive: [1] | [20]

CC/C=C\CCCCCO
inactive: [20]

COC(=O)/C=C\C(=O)OC
active: [9] 10.7 µM | [10] 17.7 µM | [11] 20 µM
not listed: [20]
inactive: all other assays above

CN(C)Cc1cc(C(C)(C)C)c(O)c(C(C)(C)C)c1
active: [6] 1.56 µM | [15] 5.92 µM | [19] 28.7 µM
inactive: [1] | [2] | [3] | [4] | [5] | [6] | [7] | [8] | [9] | [10] | [11] | [12] | [13] | [14] | [15] | [16] | [17] | [18] | [19]

O=C(c1ccccc1)c1ccccc1O
inactive: [1]

Brc1ccc(Oc2ccc(Br)cc2)cc1
inactive: [20]

OCCc1ccccn1
inactive: [20]

CCOC(=O)CC(=O)OCC
inactive: [20]

CCCC(=O)OC
inactive: [20]

O=C(CC(C(=O)OC1CCCCC1)S(=O)(=O)O)OC1CCCCC1 (stereo unspecified)
inactive: [1] | [20]

Sc1nc2ccccc2s1
active: [2] 1.09 µM | [18] 4.28 µM
not listed: [1] | [20]
inactive: all other assays above

CCC(C)C1N=C(C)C(C)S1 (stereo unspecified)
inactive: [1]

CN(C)N=Nc1ccccc1
inactive: [1] | [20]

C=CCOC(=O)C(=C)C
inactive: [1]

O=C(O)c1cc(Cl)cc(Cl)c1O
inactive: [1] | [20]

CCC[Si](OC(C)=O)(OC(C)=O)OC(C)=O
not listed: [1] | [20]
inactive: all other assays above

COc1cc(CNC(=O)CCCC/C=C/C(C)C)ccc1O
active: [4] 20 µM and 9.23 µM | [5] 14.4 µM and 14 µM
not listed: [1] | [20]
inactive: all other assays above

[O-][n+]1ccc(Cl)cc1
inactive: [20]

CCCCCCCCCC/C=C/C1CC(=O)OC1=O (stereo unspecified)
active: [9] 20 µM | [11] 18.4 µM
not listed: [1]
inactive: all other assays above

CC/C=C/CCO
inactive: [1] | [20]

CC[N+](CC)(CC(=O)Nc1c(C)cccc1C)Cc1ccccc1
active: [17] 0.182 µM
not listed: [1] | [20]
inactive: all other assays above
